# Data from PubChem BioAssay (Tox21).
# Unmarked numbers belong to inactive results. Results filed as inconclusive are left out. Where a call stands in place of a potency, no number is given. Active and inactive are the calls of the source. Calls come from the whole dose curve; as a rule, active = well fitted curve in the direction sought with a large enough effect in the repeat runs; inconclusive = weak or mixed curves; inactive = no such curve, though single readings can be large; an effect the other way counts as inactive or inconclusive.
# Key:
# [1] = Caspase-3/7 induction in HepG2 cells by small molecules, qHTS assay (AID 1346978); note: nearly all actives have a fitted effect of over 15% in size; note: potency is the fitted concentration of half-maximal effect
# In short: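 Caspase-3/7 induction was measured by Caspase-Glo 3/7 luminescence (30 min, room temperature) after a 17 hr compound exposure of wild-type HepG2 cells seeded at 2,000 per well and pre-incubated 5 hr.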
# [2] = Caspase-3/7 induction in CHO-K1 cells by small molecules, qHTS cell viability counter screen (AID 1346979); note: nearly all actives have a fitted effect of over 35% in size; note: potency is the fitted concentration of half-maximal effect
# In short: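 Cells (CHO-K1, wild type) are plated at 1,500 per well and incubated 5hr. Test compounds in DMSO are then pinned in, followed by 16hr at 37C and 5% CO2. Viability is read by CellTiter-Fluor fluorescence after 1hr.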
# [3] = Caspase-3/7 induction in CHO-K1 cells by small molecules, qHTS assay (AID 1346980); note: nearly all actives have a fitted effect of over 15% in size
# In short: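 Luminescent Caspase-Glo 3/7 read (30min, room temperature) quantified apoptosis induction. Cells were wild-type CHO-K1, treated with compound for 17hr at 37 C and 5% CO2.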
# [4] = target: Nuclear receptor subfamily 1 group I member 2 (Homo sapiens) (UniProt O75469); assay: Human pregnane X receptor (PXR) small molecule agonists, qHTS assay (AID 1346982); note: nearly all actives have a fitted effect of over 35% in size; note: potency is the fitted concentration of half-maximal effect
# In short: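 PXR-Luc HepG2 reporter cells (CYP3A4-driven luciferase) in 5% charcoal-stripped FBS medium, plated 5 h before compound addition, then treated 24 h at 37C. Luciferase read by ONE-Glo luminescence after 30 min at room temperature.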
# [5] = target: Cytochrome P450 2D6 (Homo sapiens) (UniProt P10635); assay: Cytochrome P450 Family 2 Subfamily D Member 6 (CYP2D6) small molecule antagonists: luciferase reporter qHTS assay (AID 1671196); note: nearly all actives have a fitted effect of over 50% in size; note: potency is the fitted concentration of half-maximal effect; for activity change, negative = inhibition: series mostly up to about 120 µM
# In short: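 Cell-free P450-Glo system: CYP2D6 with proluciferin substrate was pre-incubated with compound for 10 min, then reacted with NADPH regeneration for 1 h at room temperature. Luciferin product was detected after 20 min, and data were reported as relative luminescence units.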
# [6] = Caspase-3/7 induction in HepG2 cells by small molecules, qHTS cell viability counter screen (AID 1346981); note: series mostly up to about 92 µM; nearly all actives have a fitted effect of over 30% in size
# In short: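 Wild-type HepG2 cells, 2,000/well, settled 5 hr at 37 C, 5% CO2 before compound addition. Viability read by CellTiter-Fluor fluorescence, reagent added after 16 hr compound exposure, then 1 hr at 37C, in the same wells as the caspase read.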
# [7] = target: Nuclear receptor subfamily 1 group I member 2 (Rattus norvegicus) (UniProt Q9R1A7); assay: Rat pregnane X receptor (rPXR) activation by small molecules, qHTS assay (AID 1346983); conditions: rPXR luciferase reporter cells, One-Glo luminescence, 24 h; max activation: active compounds read high; note: nearly all actives have a fitted effect of over 20% in size; note: potency is the fitted concentration of half-maximal effect
# In short: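 Luminescent readout (One-Glo luciferase, 30 min room temperature) followed 24 hr compound treatment at 37 C of rPXR cells plated 2,000 per well and preincubated 5hr; qHTS format with compounds delivered in DMSO.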
# [8] = target: Nuclear receptor subfamily 1 group I member 2 (Homo sapiens) (UniProt O75469); assay: CYP3A4 induction through human pregnane X receptor (PXR) by small molecules, qHTS assay (AID 1346984); note: nearly all actives have a fitted effect of over 40% in size; note: potency is the fitted concentration of half-maximal effect
# In short: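 DPX-2 HepG2 cells carrying a PXR response element and CYP3A4-promoter luciferase construct, treated with compounds 24 hr at 37C. Then P450-Glo CYP3A4 Luciferin-IPA substrate (3uM final) for 3 hr at 37C, One-Glo added, luminescence read.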
# [9] = Human pregnane X receptor (PXR) small molecule agonists, qHTS cell viability counter screen (AID 1346977); note: nearly all actives have a fitted effect of over 50% in size
# In short: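 PXR-Luc HepG2, 2,000 cells/well, 5% charcoal-stripped FBS; 5hr settle; cpd 24hr, 37C/5% CO2; CellTiter-Fluor at 23hr, read 1hr later (fluorescence).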
# [10] = target: Nuclear receptor subfamily 1 group I member 2 (Homo sapiens) (UniProt O75469); assay: Human pregnane X receptor (PXR) activation by small molecules, qHTS assay (AID 1346985); note: potency is the fitted concentration of half-maximal effect; nearly all actives have a fitted effect of over 40% in size
# In short: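 DPX-2 cells (HepG2 co-transfected with a PXR response element and a CYP3A4-promoter luciferase construct) were seeded at 2,000 per well, rested 5 hr at 37C, then exposed to DMSO-dissolved compounds for 24 hr. Activation was read as luciferase luminescence.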
# Sequence of Nuclear receptor subfamily 1 group I member 2 (Homo sapiens) (O75469 whole entry, looked up): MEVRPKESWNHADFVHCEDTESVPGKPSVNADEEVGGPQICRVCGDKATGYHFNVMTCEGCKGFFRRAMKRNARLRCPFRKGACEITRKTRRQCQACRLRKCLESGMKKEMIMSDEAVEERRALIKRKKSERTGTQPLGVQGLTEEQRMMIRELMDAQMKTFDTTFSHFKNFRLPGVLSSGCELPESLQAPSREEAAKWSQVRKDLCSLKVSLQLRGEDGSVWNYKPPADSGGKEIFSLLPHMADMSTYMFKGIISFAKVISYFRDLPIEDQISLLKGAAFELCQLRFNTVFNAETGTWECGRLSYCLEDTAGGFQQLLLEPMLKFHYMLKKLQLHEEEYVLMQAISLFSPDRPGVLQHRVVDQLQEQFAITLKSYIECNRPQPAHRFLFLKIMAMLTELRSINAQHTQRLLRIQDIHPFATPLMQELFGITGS
# Sequence of Nuclear receptor subfamily 1 group I member 2 (Rattus norvegicus) (Q9R1A7 whole entry, looked up): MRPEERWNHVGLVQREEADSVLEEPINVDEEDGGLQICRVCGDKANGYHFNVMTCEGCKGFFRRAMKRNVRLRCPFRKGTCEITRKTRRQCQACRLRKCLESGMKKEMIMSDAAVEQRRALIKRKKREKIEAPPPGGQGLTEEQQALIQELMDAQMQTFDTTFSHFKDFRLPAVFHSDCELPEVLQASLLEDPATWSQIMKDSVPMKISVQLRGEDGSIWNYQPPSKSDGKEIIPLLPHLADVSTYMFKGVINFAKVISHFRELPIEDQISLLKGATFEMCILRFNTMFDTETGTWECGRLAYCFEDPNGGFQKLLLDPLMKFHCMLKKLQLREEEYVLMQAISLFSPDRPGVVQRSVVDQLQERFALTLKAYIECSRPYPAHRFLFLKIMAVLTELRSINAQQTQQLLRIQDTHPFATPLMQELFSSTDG
# Sequence of Cytochrome P450 2D6 (Homo sapiens) (P10635 whole entry, looked up): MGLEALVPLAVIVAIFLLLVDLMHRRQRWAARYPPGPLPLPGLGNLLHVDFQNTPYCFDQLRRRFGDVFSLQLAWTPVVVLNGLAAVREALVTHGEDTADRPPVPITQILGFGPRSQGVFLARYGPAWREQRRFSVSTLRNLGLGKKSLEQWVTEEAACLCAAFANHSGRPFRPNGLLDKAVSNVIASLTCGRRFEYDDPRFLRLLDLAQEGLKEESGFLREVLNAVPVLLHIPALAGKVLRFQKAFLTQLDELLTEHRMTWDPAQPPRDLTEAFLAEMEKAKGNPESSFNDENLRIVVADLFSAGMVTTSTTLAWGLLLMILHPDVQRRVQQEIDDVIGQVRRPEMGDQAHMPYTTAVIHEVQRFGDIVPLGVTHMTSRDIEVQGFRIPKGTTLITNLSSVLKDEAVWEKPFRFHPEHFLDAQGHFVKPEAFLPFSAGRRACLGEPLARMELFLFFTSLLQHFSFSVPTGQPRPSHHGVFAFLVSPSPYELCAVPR
structure (smiles),measurement,setting,value
C1CSCCS1,Potency,[1],inactive
same,Potency,[2],inactive
same,outcome,[3],inactive
same,Potency,[4],27.1 µM (active)
Nc1ccc(Oc2ccc(N)c(N)c2)cc1,Potency,[1],inactive
same,Potency,[2],61.1 µM (active)
same,outcome,[3],inactive
same,Potency,[4],19.3 µM (active)
same,Potency,[5],5.64 µM (active)
c1ccc(CN(CC2=NCCN2)c2ccccc2)cc1,Potency,[1],inactive
same,Potency,[2],inactive
same,outcome,[3],inactive
same,Potency,[6],inactive
same,Potency,[4],inactive
same,max activation,[7],-0.824%
same,Potency,[8],inactive
same,Potency,[5],1.38 µM (active)
O=C1N(c2ccccc2)c2ccccc2C1(Cc1ccncc1)Cc1ccncc1,Potency,[9],inactive
same,Potency,[1],inactive
same,Potency,[4],inactive
same,Potency,[5],30.9 µM (active)
Cc1c(N)cccc1N,Potency,[9],inactive
same,Potency,[2],inactive
same,outcome,[3],inactive
same,Potency,[6],inactive
same,Potency,[5],72.6 µM (active)
COc1ccc2nc(NC(=O)Nc3ccccc3)sc2c1,Potency,[9],inactive
same,Potency,[1],inactive
same,Potency,[4],1.88 µM (active)
same,Potency,[7],0.199 µM (active)
same,Potency,[5],inactive
CC(=O)N[C@@H](CC(C)C)C(=O)O,Potency,[1],inactive
same,Potency,[2],inactive
same,outcome,[3],inactive
CO[C@@]1(NC(=O)CSCC#N)C(=O)N2C(C(=O)O)=C(CSc3nnnn3C)CS[C@@H]21,Potency,[9],inactive
same,Potency,[1],inactive
same,max activation,[7],-3.26%
same,Potency,[8],inactive
same,Potency,[5],inactive
CCCCCCCCCC#N,Potency,[1],inactive
same,Potency,[2],inactive
same,outcome,[3],inactive
same,Potency,[6],inactive
same,Potency,[5],inactive
CCOC(=O)COc1ccc2c(c1)CC(NCC(O)c1cccc(Cl)c1)CC2 (stereo not drawn),Potency,[1],48.9 µM (active)
same,outcome,[3],inactive
same,Potency,[4],inactive
same,Potency,[5],0.452 µM (active)
C/C(=N\O)[C@@H](C)NCC(C)(C)CN[C@H](C)/C(C)=N/O,Potency,[1],inactive
same,outcome,[3],inactive
same,Potency,[6],inactive
same,Potency,[4],inactive
Cc1ccc([N+](=O)[O-])c(N)c1,Potency,[1],inactive
same,Potency,[4],66.9 µM (active)
same,Potency,[5],inactive
CN(C)CC[C@@H](c1ccc(Cl)cc1)c1ccccn1,Potency,[1],inactive
same,Potency,[2],inactive
CN1CCN(C2=Nc3ccccc3Oc3ccc(Cl)cc32)CC1,Potency,[1],inactive
same,outcome,[3],inactive
same,max activation,[7],-1.38%
same,Potency,[8],1.26 µM (active)
same,Potency,[5],4.9 µM (active)
CN1CCN(C2=Nc3cc(F)ccc3Cc3ccccc32)CC1,Potency,[1],inactive
same,Potency,[2],inactive
same,outcome,[3],inactive
same,Potency,[6],inactive
same,Potency,[4],inactive
same,max activation,[7],2.35%
same,Potency,[8],25.1 µM (active)
same,Potency,[5],4.9 µM (active)
Cc1nc(-c2ccccn2)ncc1C(=O)Nn1cc(C)c2cc(F)ccc21,Potency,[9],inactive
same,Potency,[1],inactive
same,Potency,[4],4.86 µM (active)
same,Potency,[5],44.8 µM (active)
COc1cc(N)c(Cl)cc1C(=O)NC1CCN(Cc2ccccc2)CC1,Potency,[1],inactive
same,Potency,[2],inactive
same,outcome,[3],inactive
same,Potency,[6],inactive
same,Potency,[4],inactive
same,max activation,[7],-4.93%
same,Potency,[8],inactive
same,Potency,[5],0.0309 µM (active)
CN(CCCN1c2ccccc2CCc2ccccc21)CC(=O)c1ccc(Cl)cc1,Potency,[1],inactive
same,outcome,[3],inactive
same,Potency,[6],inactive
same,Potency,[8],25.1 µM (active)
same,Potency,[5],7.76 µM (active)
CC(C)C[C@H](NC(=O)OCC1c2ccccc2-c2ccccc21)C(=O)O,Potency,[1],inactive
same,Potency,[2],inactive
same,outcome,[3],inactive
same,Potency,[6],inactive
NC(Cc1ccc(F)cc1)C(=O)O (stereo not drawn),caspase activation,[1],0.163% [at 8.39 µM]
same,caspase-3/7 activation,[3],2.35% [at 8.39 µM]
C=O,Potency,[1],inactive
same,Potency,[2],inactive
same,outcome,[3],inactive
same,Potency,[6],inactive
same,max activation,[7],-2.05%
CC(Oc1c(Cl)cccc1Cl)C1=NCCN1 (stereo not drawn),Potency,[9],inactive
same,Potency,[1],inactive
same,Potency,[6],inactive
same,Potency,[5],4.9 µM (active)
OCC(CBr)(CBr)CBr,Potency,[9],inactive
same,Potency,[2],inactive
same,outcome,[3],inactive
same,Potency,[6],inactive
same,Potency,[5],inactive
NC(=O)NS(=O)(=O)c1ccc(Cl)cc1,Potency,[1],inactive
same,outcome,[3],inactive
same,Potency,[6],inactive
same,Potency,[4],inactive
same,Potency,[5],inactive
CCC(=O)c1ccc2c(c1)N(CCCN(C)C)c1ccccc1S2,Potency,[1],inactive
same,Potency,[2],inactive
same,outcome,[3],inactive
same,Potency,[4],inactive
same,Potency,[5],1.1 µM (active)
CC1=C(O)C(=O)OC1C (stereo not drawn),Potency,[1],inactive
same,Potency,[2],inactive
same,Potency,[6],inactive
same,Potency,[4],inactive
same,Potency,[5],inactive
O=C1Nc2ccc([N+](=O)[O-])cc2C1=O,Potency,[1],inactive
same,outcome,[3],inactive
same,Potency,[4],inactive
same,Potency,[5],7.09 µM (active)
Cc1cc2c(s1)Nc1ccccc1N=C2N1CCN(C)CC1,Potency,[1],inactive
same,Potency,[2],7.5 µM (active)
same,outcome,[3],inactive
same,Potency,[4],inactive
same,max activation,[7],-3.7%
same,Potency,[8],inactive
same,Potency,[5],inactive
CCN(CC)CCOc1ccc(Cc2ccccc2)cc1,Potency,[1],inactive
same,max activation,[7],-17.9%
same,Potency,[8],11.2 µM (active)
same,Potency,[10],4.47 µM (active)
same,Potency,[5],9.77 µM (active)
CNCCC(Oc1ccccc1OC)c1ccccc1 (stereo not drawn),Potency,[1],inactive
same,Potency,[2],inactive
same,outcome,[3],inactive
same,Potency,[6],inactive
same,Potency,[5],0.977 µM (active)
O=C(O)CN(CCN(CC(=O)O)CC(=O)O)CCN(CC(=O)O)CC(=O)O,caspase activation,[1],0.916% [at 19 µM]
same,Potency,[2],13 µM (active)
same,caspase-3/7 activation,[3],5.14% [at 19 µM]
same,activation,[4],8.36% [at 19 µM]
same,"activity change, negative = inhibition",[5],-5.69% [at 23.6 µM]
Cc1nc(N)nc(N)c1-c1ccc(Cl)c(Cl)c1,Potency,[1],inactive
same,Potency,[2],inactive
same,Potency,[6],inactive
same,Potency,[4],inactive
same,Potency,[5],2.19 µM (active)
